Source: PubChem (National Center for Advancing Translational Sciences (NCATS))
SMN2 splice up: SMN2 splice variant enhancement. Potency, µM (doses to about 46.1 µM), without a hit: at the highest dose activity change, positive = activation, actives largely listed as activators. HEK293 SMN2-luciferase splicing reporter, luminescence, 30-36 h. 210,000 tested, 2.8% active; further: % of control where 0% means no effect; nearly all actives have a fitted effect of over 55% in size
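qHTS luciferase splicing reporter: luminescence rises when SMN2 exon 7 is included in transfected HEK293 cells. Compound exposure lasted 30-36 h at 37C, with 4.5 mM final sodium butyrate as control, followed by a ONE-Glo read.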
NPC1 prom act: activators of NPC1 promoter | 320,000 tested, 2.4% active | Huh7 NPC1 promoter luciferase reporter, 24 h | Potency, µM (titrated, usually from 9.22 µM), without a hit: at the top dose activation, most hits filed as activators; further: % of control where 0% means no effect; nearly all actives have a fitted effect of over 60% in size
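Luciferase expression driven by the NPC1 promoter was measured in stably transfected Huh7 cells after a 24 h compound incubation, using a luciferase reagent and a luminescence read.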
Rab9 promoter act: activators of Rab9 promoter; Potency, µM (series often up to 9.22 µM), inactives show top-dose activation, negative = inhibition, usual class: activators; 320,000 tested, 2.8% active; AID 485297; Huh7 Rab9 promoter-luciferase reporter, luminescence, 24 h; further: % of control where 0% means no effect; nearly all actives have a fitted effect of over 60% in size
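Stable Rab9-luc Huh7, 1500 cells/well, 2 h settle; cmpd in DMSO, 24 h, 37 °C/5% CO2; luciferase reagent 10 min RT; luminescence.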
FLuc counter: firefly luciferase modulation, counter-screen for miR-21 project | P08659 | purified FLuc, Km substrates, luminescence inhibition | Potency, µM (doses to about 57.5 µM), for the others: top-dose activity change, negative = inhibition, hits mostly inhibitors | 360,000 tested, 6.9% active;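 further: plate controls were vehicle for no effect and reference inhibitor for full effect; nearly all actives have a fitted effect of over 55% in size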
Target sequence (P08659 whole entry, looked up): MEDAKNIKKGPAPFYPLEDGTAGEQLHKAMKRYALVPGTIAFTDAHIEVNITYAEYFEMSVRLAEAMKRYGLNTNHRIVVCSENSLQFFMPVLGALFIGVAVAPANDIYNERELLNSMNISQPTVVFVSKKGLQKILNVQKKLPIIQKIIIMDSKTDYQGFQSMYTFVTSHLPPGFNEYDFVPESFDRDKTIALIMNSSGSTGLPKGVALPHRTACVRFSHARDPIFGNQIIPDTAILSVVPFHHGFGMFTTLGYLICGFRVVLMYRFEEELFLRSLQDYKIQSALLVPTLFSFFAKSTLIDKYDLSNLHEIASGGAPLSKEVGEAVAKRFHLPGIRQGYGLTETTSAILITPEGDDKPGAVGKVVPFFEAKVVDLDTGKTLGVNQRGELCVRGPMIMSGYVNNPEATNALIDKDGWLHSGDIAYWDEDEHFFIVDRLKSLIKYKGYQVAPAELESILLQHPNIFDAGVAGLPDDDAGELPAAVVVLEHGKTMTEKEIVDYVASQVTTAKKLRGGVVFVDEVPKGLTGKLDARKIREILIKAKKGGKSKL
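Purified P. pyralis luciferase, 10 nM final, with Km-level 10 uM D-luciferin and 10 uM ATP in 50 mM Tris acetate pH 7.5, 10 mM Mg acetate, 0.01% Tween-20, 0.05% BSA; 6-point qHTS titration about 60 µM downward; luminescence read.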
ELG1 genotoxic: genotoxicity induction in ELG1-luciferase HEK293T cells | HEK293T ELG1-luciferase reporter, luminescence, 16 h | Potency, µM (series often up to 46 µM), without a hit: top-dose activity change, positive = activation, hits mostly activators | 330,000 tested, 1.3% active; further: % of control where 0% means no effect; nearly all actives have a fitted effect of over 60% in size
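Luminescence read-out: rising ELG1-luciferase signal, reflecting elevated ELG1 protein under genetic stress, flags genotoxic compounds. Cells were treated for 16 hr at 37 °C before ONE-Glo detection.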
Starred values were filed as active, the others as inactive; ? = inconclusive; nt = not tested or not shown; ! = a repeat was not active; [ ] = another dose, or the depositor's remark. Shown are actives, neighbours in structure and some others; about 7.4% of the full set was active somewhere. The call rests on the fitted dose curve; in most records, active means well fitted curve in the direction sought with a large enough effect; inconclusive means small, poorly fitted or top-dose-only effect, or another doubt; inactive means no such curve, though single readings can be large; an effect the other way counts as inactive or inconclusive. Potency means the concentration at half of the fitted maximal effect.

SMILES	SMN2 splice up	NPC1 prom act	Rab9 promoter act	FLuc counter	ELG1 genotoxic
COc1ccc2cc(CNc3ccccc3)c(=O)n(CC(=O)Nc3ccc(C)cc3C)c2c1	nt	nt	nt	2%	nt
O=C(Nc1ccc(Cl)c(Cl)c1)Nc1ccccc1O	nt	4µM*	4µM*	6µM*	?
NNC(=O)c1cc2c(ccc3ccccc32)o1	-3%	-2%	-2%	-18%	0%
O=c1oc2c(CN3CCCCC3)c(O)ccc2cc1-c1nc2ccccc2[nH]1	nt	25%	?	9.5µM*	?
CN1CCCN(C(=O)c2ccc(Br)s2)CC1	nt	-1%	3%	2%	2%
CCc1ccc(NCc2cc3ccc(OC)cc3n(CC(=O)Nc3ccc(C)c(Cl)c3)c2=O)cc1	nt	nt	nt	4%	nt
COc1ccc(OC)c(CCNC(=O)c2cc3cccc4c3n2CCS4)c1	nt	nt	nt	-3%	nt
Cc1ccc(N=Cc2nc(-c3ccco3)oc2O)cc1	12%	1%	8%	4.3µM*	?
O=C(N/N=C/c1ccco1)c1cc2ccccc2o1	nt	15%	19%	17µM*	12%
Nc1nc2c(s1)COc1ccccc1-2	nt	13%	17%	?	10%
COc1ccccc1NC(=O)c1ccccc1NC(=O)c1ccccc1	-8%	nt	nt	15µM*	nt
CC1CN(C(=O)Nc2ccc(C(=O)NCc3cccc(F)c3)cc2)c2ccccc2S1 (stereo not given)	0%	nt	nt	1%	nt
COc1cccc2sc(NC(=O)c3ccc4c(c3)OCCO4)nc12	nt	nt	nt	0.95µM*	nt
COc1cc(C2C(=O)N(C3CCC(C)CC3)CC(=O)N2CCc2ccc(Cl)cc2)ccc1OC(C)C (stereo not given)	nt	nt	nt	4%	nt
COc1ccc(S(=O)(=O)Nc2cc(C)ccn2)cc1	17%	-7%	-1%	6%	0%
Cc1noc(C)c1C(=O)N1CCC[C@@]2(CCN(c3ccccn3)C2)C1	-10%	nt	nt	nt	nt
COc1ccc(/C=C(\C#N)C(=O)OCC(=O)Nc2ccc(-c3nc4ccc(C)cc4s3)cc2)cc1	2.5µM*	0.45µM*	0.4µM*	1.7µM*	0.65µM*
Cc1cccc(C)c1NC(=O)c1c[nH]c2ccccc12	nt	?	22%[1.84 µM]	12µM*	?
CCCOc1ccc(C(=O)Nc2ccc(NC(=O)c3ccccc3)c(Br)c2)cc1	-18%	nt	nt	1%	nt
Cc1ccc(C(=O)O/N=C(\c2ccccc2)c2cccnc2)cc1	-10%	-3%	1%	17µM*	2%
Cc1occc1C(=O)N/N=C/C(Br)=C/c1ccccc1	8.9µM*	1.8µM*	0.89µM*	2.7µM*	?
CCOC(=O)c1cccc(NC(=O)c2ccc3c(c2)OCO3)c1	nt	0.4µM*	0.22µM*	8.5µM*	?
c1ccc(C(Cc2nc(-c3cccnc3)no2)c2ccccc2)cc1	-1%	-2%	0%	-3%	-17%
Cc1cc(C(=O)COC(=O)c2cccnc2Cl)c(C)n1CC1CCCO1 (stereo not given)	11%	?	?	0.24µM*	0.52µM*
O=C(COc1ccc(Cl)cc1Cl)NC(=S)N1CCCc2ccccc21	-29%	-26%	4%	27µM*	3%
SMILES	SMN2 splice up	NPC1 prom act	Rab9 promoter act	FLuc counter	ELG1 genotoxic
O=c1[nH]c2ccccc2nc1NCc1ccccc1	nt	16%	18%	?	14%
COCc1cc(C)nc2sc(C(=O)Nc3ccccc3Br)c(N)c12	nt	15%	21%	8.5µM*	7%
Cn1c(COc2ccccc2)nnc1SCC(=O)Nc1ccc(N2CCOCC2)cc1	nt	10%	2%	?	13%
Cc1cccc2c(=O)oc(-c3ccccc3Cl)nc12	nt	-3%	0%	?	-4%
Cc1cc2oc3c(c(=O)c2cc1C)C1(C(=O)N(C)c2ccccc21)N(CCO)C3=O (stereo not given)	-3%	nt	nt	-1%	nt
CCN(CC)c1ccc(CNc2ccc3c(c2)ncn3CC)cc1	nt	1%	2%	-5%	3%
O=C1[C@@H]2CSC(c3ccc(Cl)cc3)N2C(=O)N1c1ccccc1 (stereo not given in full)	0%	nt	nt	0%	nt
O=C(O)c1cccc(-c2ccc(/C=N/Nc3ccc([N+](=O)[O-])cc3)o2)c1	nt	1%	-4%	11µM*	2%
COc1ccc(-c2cc(C(=O)Oc3ccc(C)cc3)c3cc(C)ccc3n2)cc1	-3%	nt	nt	-17%	nt
Cc1ccc(C(=O)/C=C/C(=O)O)cc1	-23%	4%	1%	?	0%
O=S(=O)(c1ccc(Br)cc1)c1nnn2c1nc(NCc1ccc3c(c1)OCO3)c1sccc12	nt	nt	nt	-1%	nt
COc1ccccc1NC(=O)Cn1c(=O)n(-c2ccc(C)cc2)c(=O)c2ccc(C(=O)NCc3ccco3)cc21	-24%	nt	nt	-3%	nt
O=C(Nc1nnc(S(=O)(=O)Nc2ccccc2)s1)c1ccccc1Cl	nt	-3%	-2%	9.5µM*!	3%
COC(=O)c1cc(C)nc(Sc2ccccc2N)n1	nt	-2%	8%	12µM*	-4%
COc1ccc(NC(=O)c2nn(C)c3c2CS(=O)(=O)c2ccccc2-3)cc1Cl	nt	nt	nt	-14%	nt
Cc1noc(C)c1C(=O)Nc1sc(C)c(-c2ccccc2)c1C#N	-117%	-1%	-3%	-2%	-26%
COc1cc(C(C)=O)ccc1OCc1cc(C(=O)N2CCSCC2)no1	nt	9%	4%	-3%	3%
COc1ccc(-c2csc(C3=C(O)CN(C(C)C)C3=N)n2)cc1OC	7%	-3%	4%	11µM*	?
COC(=O)[C@@]1(Cc2ccc(OC)cc2)[C@H]2c3cc(C(=O)N(C)C)n(Cc4cc(C)n(C)n4)c3C[C@H]2CN1C(=O)c1ccccc1	-7%	nt	nt	nt	nt
CCCc1cc(C(=O)Nc2cc(OC)ccc2OC)cs1	nt	-5%	1%	19µM*	7%
Cc1ccc(N=Nc2[nH]c3ccccc3c2O)cc1	13µM*	5%	19%	?	?
Cc1ccnc(Nc2nc(-c3ccc(O)c(O)c3)cs2)c1	nt	?	-4%	6µM*	5.8µM*
Cc1ccc(C(=O)NCC(=O)OCc2csc(-c3ccccc3)n2)cc1	?	13%	-7%	?	?
CCOc1ccc(Nc2nc(N)nc(CCl)n2)cc1	nt	-43%	-53%	3µM*	10%
COc1ccc(C(=O)COC(=O)c2cc(-c3cccs3)nc3ccccc23)cc1	-9%	nt	nt	2.7µM*	nt
O=C1C(C=NCc2ccncc2)=C(O)c2ccccc21	11%	0%	19%	-15%	14%
COc1ccc(-n2nnnc2SCc2nc3ccccc3s2)cc1	-6%	14%	?	11µM*	16µM*
Cc1sc(NC(=O)c2ccco2)c(C(=O)c2ccc(Cl)cc2)c1C	-19%	-1%	-2%	-9%	1%
O=C(O)c1ccc(N/N=C/C=C/c2ccc([N+](=O)[O-])o2)cc1	nt	-2%	16%	17µM*	1%
CCOc1cc(/C=C2\SC(=S)N(Nc3ccccc3)C2=O)ccc1O	-9%	?	5%	6.7µM*	?
